Experimental data from PubChem BioAssay (NCI).
The panel holds about 79,000 compounds, 15% with a hit somewhere; the sample as a whole holds those more often. Rule as the data show it: active = growth inhibition above about 70%; inactive = the rest.

Key:
[1] = NCI Yeast Anticancer Drug Screen. Data for the rad50 strain (AID 155);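 also: 0% = growth of vehicle-only cultures of the same strain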; details: S. cerevisiae rad50 strain growth inhibition; at 50.0 µM; hits give high values
Outline: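 Vehicle-treated cultures provide the reference for the growth inhibition reported for compound-exposed, repair-deficient yeast.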

[2] = NCI Yeast Anticancer Drug Screen. Data for the mec2-1 strain (AID 157); details: S. cerevisiae mec2-1 strain, at 50.0 µM, hits give high values
Outline: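 Using mec2-1 yeast: add compound, measure growth, express inhibition versus vehicle-treated cultures.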

[3] = NCI Yeast Anticancer Drug Screen. Data for the sgs1 mgt1 strain (AID 161);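 also: 0% = growth of cultures given vehicle only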; details: S. cerevisiae sgs1 mgt1 strain, at 50.0 µM, hits give high values
Outline: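 Yeast cells carrying a defined DNA-repair defect were exposed to test compounds. Growth inhibition was measured relative to vehicle-treated controls.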

[4] = NCI Yeast Anticancer Drug Screen. Data for the cln2 rad14 strain (AID 165);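 also: 0% = growth equal to vehicle treated cultures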; details: S. cerevisiae cln2 rad14 strain, at 50.0 µM, hits give high values
Outline: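 Yeast strain cln2 rad14, bearing defects in cell cycle control and DNA repair, serves as the test system; values reflect growth inhibition compared with vehicle.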

[5] = NCI Yeast Anticancer Drug Screen. Data for the mlh1 rad18 strain (AID 175); details: S. cerevisiae mlh1 rad18 strain growth inhibition; at 50.0 µM; hits give high values
Outline: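 Steps: expose repair-defective yeast to compound; measure growth; express inhibition against vehicle-treated controls.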

[6] = NCI Yeast Anticancer Drug Screen. Data for the bub3 strain (AID 167); details: S. cerevisiae bub3 mutant strain, at 50.0 µM, hits give high values
Outline: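 Mutant yeast screening strain plus compound; vehicle-treated cultures serve as the 0% inhibition reference.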

Measured: growth inhibition

Cc1ccc(S(=O)(=O)NC(=O)NCCSSCCNC(=O)NS(=O)(=O)c2ccc(C)cc2)cc1
inactive: [1] 10.6% | [2] -7.35% | [3] 12.6% | [4] -1% | [5] 7.95%

COC(c1ccc2c(c1)OCO2)C(C)Br (configuration not stated)
inactive: [1] 7.45% | [3] 13.6% | [4] -31.1% | [6] -8.9% | [5] 6.55%

NNc1ncnc2nc[nH]c12
inactive: [1] -20.4% | [2] -9.65% | [3] -14.3% | [4] -44.7% | [5] -19.4%

COC(=O)C1=C(C)C(=O)CC1
inactive: [1] 16.7% | [2] -1.5% | [3] 11.8% | [4] -11.9% | [6] 13.9% | [5] 14.2%

O=S(=O)(OCCOS(=O)(=O)c1ccccc1)c1ccccc1
inactive: [1] 31.9% | [2] 1.45% | [3] -0.9% | [4] -27.9% | [5] 50.7%

CCN(CC)CCOC(=O)Nc1c(C(C)C)cccc1C(C)C
inactive: [1] -2.7% | [2] -24.3% | [3] 14.3% | [4] 15.4% | [5] 2.15%

Oc1ccc(CCC2CCNc3ccccc32)cc1 (configuration not stated)
inactive: [1] 0.35% | [2] -1.85% | [3] -14.2% | [4] -11.7% | [5] -3.9%

O=S(Cc1ccccc1)/C(=C/NC(=S)Nc1ccccc1)c1ccccc1 (configuration not stated)
inactive: [1] -26.7% | [2] -25.1% | [3] -40.1% | [4] -0.95% | [5] -7.15%

Cc1ccc(N2C(=O)c3cccc4c(N)c(S(=O)(=O)O)cc(c34)C2=O)cc1
inactive: [1] -33.5% | [2] -18.2% | [3] -24.7% | [4] -6.8% | [5] -28.4%

O=CNCCc1ccccc1
inactive: [1] 7.25% | [2] -9.05% | [3] 6.85% | [4] 5% | [6] 6.3% | [5] 2.35%

O=C(O)Cc1cccc2ccccc12
inactive: [1] 19.2% | [2] -7.55% | [3] 2.65% | [4] 0.05% | [5] -0.55%

CCCCCCCCCCCCCCCCCC(=O)NCCNC(=O)CCCCCCCCCCCCCCCCC
inactive: [1] -5.7% | [2] -27.6% | [3] -1.15% | [4] 20.6% | [5] -4.25%

CCCCn1cnc2c(=O)[nH]cnc21
inactive: [1] 3.2% | [2] 2.25% | [3] -5.15% | [4] -14.8% | [5] 2.3%

O=C(OCc1ccccc1)n1nnc2ccccc21
inactive: [1] 27.8% | [2] -4.05% | [3] 8.55% | [4] -17.2% | [5] 2.45%

C=CCN1CCCC1=O
inactive: [1] 7.85% | [2] 10.6% | [3] 1.5% | [4] -18.6% | [5] 4.05%

CCCCCCCCNC(=O)C(C)C
inactive: [1] -13.9% | [2] 30.1% | [3] -2.15% | [4] -42.1% | [5] -11.9%

COc1ccc(/C=N/NC(=O)COCC(=O)N/N=C/c2ccc(OC)cc2)cc1
inactive: [1] -34.6% | [2] -47.7% | [3] -15.4% | [4] 2.5% | [5] -25.6%

O=C(O)c1cc(I)ccc1O
inactive: [1] -6.65% | [2] -0.3% | [3] -1.25% | [4] -33.8% | [5] 26.9%

COc1ccc(C2CC(c3ccccc3)=Nc3ccccc3S2)cc1 (configuration not stated)
inactive: [1] -12.1% | [2] -17.9% | [3] 16% | [4] -11.3% | [5] 0.95%

Cc1cc(Cl)cc(Cc2cc(Cl)cc(C)c2O)c1O
inactive: [1] 50.1% | [2] 24.1% | [3] 55% | [4] 29% | [5] 20.6%

COc1ccc(/C=C\C(=O)/C=C/c2ccc(OC)cc2)cc1
inactive: [1] -11.9% | [2] 7.05% | [3] 1.5% | [4] -14.4% | [5] 0%

Cc1c(-c2ccc(C3CCCCC3)cc2)nc2ccc(F)cc2c1C(=O)O
inactive: [1] 15.3% | [2] 8.15% | [3] 12.3% | [4] 5.3% | [5] -15.2%

Nc1ccn(C2OC(CO)C(O)C2F)c(=O)n1 (configuration not stated)
inactive: [1] 12.4% | [2] 0.45% | [3] 11.9% | [4] 10.7% | [5] -6.95%

C#CC(O)c1ccccc1 (configuration not stated)
inactive: [1] -2.4% | [2] -15.3% | [3] 13.1% | [4] -11.6% | [5] -0.65%
